In PubChem BioAssay one finds composite z-score data, which are given here for 31 compounds.

Sequence of Concanavalin-A (Canavalia ensiformis) (P02866 whole entry, looked up): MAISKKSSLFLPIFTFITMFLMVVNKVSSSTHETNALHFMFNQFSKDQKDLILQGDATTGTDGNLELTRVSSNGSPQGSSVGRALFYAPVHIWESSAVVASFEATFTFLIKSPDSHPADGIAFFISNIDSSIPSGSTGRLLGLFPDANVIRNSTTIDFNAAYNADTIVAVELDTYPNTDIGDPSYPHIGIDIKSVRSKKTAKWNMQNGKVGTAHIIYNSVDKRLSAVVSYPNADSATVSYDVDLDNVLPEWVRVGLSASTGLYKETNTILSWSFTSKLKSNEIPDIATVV

The assay has as its target Concanavalin-A (Canavalia ensiformis) (UniProt P02866). As to the kind of experiment: compounds binding concanavalin A lectin – biochemical, small-molecule microarray, Alexa647 label, 635 nm, artefact control for SMM control protein annotation, primary screen (AID 1127).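 Also: z combines 667 nm emission intensity with signal-to-noise across three replicate slides.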 Conditions: ConA-A647 binding fluorescence, higher = more signal.
`CSCC[C@@H]1NC(=O)CC=C[C@@H](C)COC(=O)[C@H](C)COC1=O` registered a composite z-score of -2.98.
Compound `CC1(C)O[C@H]2O[C@H]([C@H](O)CON=C3[C@H]4CCn5c(=O)n(-c6ccccc6)c(=O)n5[C@H]4[C@H](O)[C@@H]4O[C@H]34)[C@H](O)[C@H]2O1` registered a composite z-score of 0.444.
On to `COc1cccc([C@H]2Oc3ccc(OC)cc3C(=NO[C@@H](C)c3cc(-c4c(C)cc(C)cc4C)no3)[C@@H]2O)c1`, for which the composite z-score is -1.57.
Then `CC(=O)OC[C@H]1O[C@H](C#CCCc2ccccc2)C=C[C@@H]1OC(C)=O`, with 0.127; and `CC(C)=CCCC(C)=CCON=C1C[C@@H](O)[C@@H](O)[C@@H]2[C@@H]3C(=O)N(C4CCCCC4)C(=O)[C@@H]3CC[C@H]12`, with 0.48; and `COC(=O)[C@H](C)NC(=O)CCC1CC(OC(=O)NCc2ccc3c(c2)OCO3)CC2(CCCC(COC(=O)NCCc3ccc(Cl)cc3)O2)O1` (stereo partly specified), with -0.455.
Regarding `COC(=O)[C@H](C)NC(=O)CCC1CC(OC(=O)NCCc2ccc(F)cc2)CC2(CCCC(COC(=O)NCC3CCCCC3)O2)O1` (stereo partly specified), the composite z-score stood at 0.971.
Compound `CCN1C(=O)[C@H]2[C@H]3[C@H](O)[C@H](O)CC(=NO[C@H](C)c4cn([C@H](CO)Cc5ccccc5)nn4)[C@@H]3CC[C@H]2C1=O` showed a composite z-score of 1.05.
On to `CCN1C(C)=C(C(=O)OC)[C@@H](c2ccccc2)N2C(=O)[C@](O)(C(=O)OC)CC(C(C)=O)=C12`, for which the composite z-score worked out at 0.29.
`C=CC[C@@H]1C=C[C@H](ON=C(C)CCN2CCCCc3nc(C)c(C)cc32)[C@@H](CO)O1` returned a composite z-score of -0.223.
`CC(C)=NOC(C)CN1CCCCc2nc(C)c(C)cc21` (stereo unspecified) showed a composite z-score of 0.109.
The compound `CCOC(=O)[C@H](Cc1ccccc1)NC(=O)CCC1CC(OC(=O)NCCc2ccc(F)cc2)CC2(CCCC(COC(=O)NCCOc3ccccc3)O2)O1` (stereo partly specified) had a composite z-score of 0.909.
With `Cc1ccc(S(=O)(=O)N[C@@H]2COC(=O)CC=C[C@@H](C)[C@H](NS(=O)(=O)c3ccc(C)cc3)COC(=O)[C@H](C)NC(=O)CC=C[C@H]2C)cc1`, the composite z-score was -1.46.
Consider `CCOC(=O)CCN1C(=O)[C@H]2[C@H]3[C@H](O)[C@H](O)CC(=NOCC(C)C)[C@@H]3CC[C@H]2C1=O`, for which the composite z-score was -1.16.
`CC(=O)OC[C@H]1O[C@H](CCON=C(C)CCN2CCCc3nc(C)c(C)cc32)C=C[C@@H]1OC(C)=O` gave a composite z-score of 0.672.
`Cc1cc2c(nc1C)CCCCN2CC(O)CN1CCCc2nc(-c3ccc(Br)cc3)ccc21` (stereo unspecified) gave a composite z-score of 0.783.
The compound `CC(C)(C)N1C(=O)[C@H]2[C@@H]3C(=CC[C@H]2C1=O)C(=O)[C@H]1O[C@H]1[C@H]3O` showed a composite z-score of -0.721.
Then `CC(CCN1CCCc2nc(C)c(C)cc21)=NOC[C@@H](C)[C@H](OCc1ccccc1)C(C)C`, with -0.691; and `CON=C(C)CCC(=O)OC[C@H]1O[C@H](C#Cc2ccccc2)C=C[C@@H]1Oc1ccc(C)cc1`, with 0.491.
Consider `C[C@@H]1CC[C@@H](C(=O)O)N[C@H]1c1cccc(N2CCOCC2)c1`, for which the composite z-score was found to be 0.305.
For `O=C1C2=CC[C@H]3C(=O)N(C4CCCCC4)C(=O)[C@H]3[C@H]2[C@H](O)[C@@H]2O[C@H]12`, the composite z-score is -0.21.
The compound `CCOC(=O)[C@H](Cc1ccccc1)NC(=O)CCC1CC(OC(=O)NCCc2ccc(F)cc2)CC2(CCCC(COC(=O)NCc3cccc(C(F)(F)F)c3)O2)O1` (stereo partly specified) came in with a composite z-score of 1.06.
In turn, `O=C1[C@H]2[C@H]3[C@H](O)[C@H](O)CC(=NO[C@@H]4O[C@H](CO)[C@@H](O)[C@H](O)[C@H]4O)[C@H]3CC[C@H]2C(=O)N1C[C@@H]1CCCO1` gave a composite z-score of -0.391.
Regarding `CC(CCC(=O)OC[C@H]1O[C@H](C#Cc2ccccc2)C=C[C@@H]1Oc1ccc(C)cc1)=NOC[C@@H](C)[C@H](OCc1ccccc1)C(C)C`, the composite z-score is -1.14.
`C[C@@H]1CC[C@H]2C(=O)OC(Cc3ccccc3)CN2[C@H]1c1ccc(Br)cc1` (stereo partly specified) displayed a composite z-score of 0.494.
For `COC(=O)CC=C[C@@H](C)[C@@H](C=NOC[C@@H](O)COCc1ccco1)OC` the value was -0.619.
With `CCc1cc2c(nc1CC)CCN(CCC(C)=NOC[C@@H](C)[C@H](OCc1ccccc1)C(C)C)C2`, the composite z-score is -1.12.
In turn, `O=C1C2=CC[C@H]3C(=O)N(C[C@@H]4CCCO4)C(=O)[C@H]3[C@H]2[C@H](O)[C@@H]2O[C@H]12` yielded a composite z-score of 0.397.
`CCOC(=O)CCN1C(=O)[C@H]2[C@H]3[C@H](O)[C@H](O)CC(=NNC(=O)OCC)[C@H]3CC[C@H]2C1=O` returned a composite z-score of -2.61.
Then `COc1ccc2c(c1)O[C@@H](c1cccc(C(F)(F)F)c1)[C@H](O)C2=O`, with 0.494; and `COC(=O)CC=C[C@@H](C)[C@@H](C=NOC(C)CN1CCCCc2nc(C)c(C)cc21)NS(=O)(=O)c1ccc(C)cc1` (stereo partly specified), with -0.135.
